Measured values from PubChem BioAssay.
Activity calls are given as the source filed them.

Tests used:
[1] = binders of probe aFSTL3 on microarray, primary screen, stem cell growth factor project, biochemical, small-molecule microarray, fluorescence 635/667 (AID 1064); conditions: higher = more signal;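 also: measures binding of the biotinylated anti-FSTL3 antibody to printed compounds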
[2] = binders from COS7 lysate, DM2A8 probe, primary screen, torsin A project, cell lysate, small-molecule microarray, fluorescence 635/667 (AID 1065); conditions: higher = more signal, COS7 lysate expressing mutant human TOR1A
[3] = binders of probe aFGF2 on microarray, primary screen, stem cell growth factor project, biochemical, small-molecule microarray, fluorescence 635/667 (AID 1067); conditions: higher = more signal;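 also: measures binding of biotinylated aFGF2 protein to printed compounds on slides; z-score merges feature fluorescence and signal-to-noise across triplicate slides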
[4] = binders of probe aFGF10 on microarray, primary screen, stem cell growth factor project, biochemical, small-molecule microarray, fluorescence 635/667 (AID 1071); conditions: higher = more signal;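 also: score merges 667 nm spot intensity and signal to noise from triplicate slides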
[5] = target: Neurogenic locus notch homolog protein 2 (Homo sapiens) (UniProt Q04721); assay: Notch2 binders on small-molecule microarrays, primary screen, biochemical, small-molecule microarray, 635 nm fluorescence, stem cell growth factors (AID 1073); conditions: Notch2 binding, higher = more signal
[6] = target: Pro-neuregulin-1, membrane-bound isoform (Homo sapiens) (UniProt Q02297); assay: NRG1 binders on small-molecule microarrays, primary screen, psychiatric disease protein project, biochemical, small-molecule microarray, fluorescence 635/667 (AID 1075); conditions: NRG1 binding, 635 nm fluorescence, higher = more signal;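 also: score combines 667 nm spot fluorescence with signal to noise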
[7] = test system: Neuregulin-1 EGF-like domain; assay: binders of neuregulin-1 EGF-like domain, primary screen, biochemical, small-molecule microarray, 635 nm fluorescence (AID 1081); conditions: small-molecule microarray binding, higher = more signal;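 also: binding of the protein to compounds printed on small-molecule microarray slides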
[8] = FRG1 promoter luciferase signal modulators, primary screen, FRG1 inhibition for FSHD, cell-based, C2C12 myotubes, firefly/Renilla luciferase, luminescence (AID 1084); conditions: higher = more signal, called active from +8 up or from −8 down
[9] = binders of probe aFST on microarray, primary screen, stem cell growth factor project, biochemical, small-molecule microarray, fluorescence 635/667 (AID 1086); conditions: higher = more signal;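 also: score merges 667 nm fluorescence with signal-to-noise of each printed compound spot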
[10] = binders of probe aHhip on microarray, primary screen, stem cell growth factor project, biochemical, small-molecule microarray, fluorescence 635/667 (AID 1087); conditions: higher = more signal;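 also: score merges spot fluorescence at 667nm with spot signal to noise ratio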
[11] = test system: PRMT1 (protein arginine N-methyltransferase 1); assay: PRMT1 binders on small-molecule microarrays, primary screen, biochemical, small-molecule microarray, 635 nm fluorescence (AID 1088); conditions: small-molecule microarray binding, higher = more signal;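 also: binding of Prmt1 protein to compounds spotted on small-molecule microarray slides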
[12] = yeast growth modulation, basal conditions, primary screen, YJM789 clinical isolate, OD600, 24 h (AID 1089);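 also: growth of clinical yeast isolate S. cerevisiae YJM 789 seeded 1000 cells per well; test concentration not given here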; conditions: S. cerevisiae YJM789 growth, higher = more signal, called active from +8 up or from −8 down
[13] = fission yeast growth modulation, primary screen, strain 972, OD600, 24 h, no modulator (AID 1090);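 also: basal condition with compound alone and no growth modifier present; test concentration not given here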; conditions: S. pombe 972 growth, higher = more signal, called active from +8 up or from −8 down
[14] = S. cerevisiae growth modulation with rapamycin, primary screen, strain BY4716, OD600, 96 h (AID 1091); conditions: higher = more signal, called active from +8 up or from −8 down; also: test concentration not given here
[15] = target: Torsin-1A-interacting protein 2 (Homo sapiens) (UniProt Q8NFQ8); assay: LULL1 binders on small-molecule microarray, primary screen, cell lysate, human LULL1 lysate, 635/667 nm fluorescence (AID 1092); conditions: hLULL1 lysate binding, 635 nm fluorescence, higher = more signal;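 also: probe is lysate of COS7 cells overexpressing human LULL1; score merges per-feature 667 nm fluorescence with signal-to-noise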
[16] = E. coli growth modulation, two-sided OD650, primary screen, E. coli filamentation project, strain DRC41, 24 h (AID 1093); conditions: OD650, 24 h, higher = more signal, called active from +8 up or from −8 down;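 also: MC1000 strain lacking acrAB efflux and sulA so SOS filamentation is blocked; test concentration not given here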
[17] = small-molecule microarray binders of probe aLefty2, primary screen, biochemical, biotinylated probe, 635/667 nm fluorescence (AID 1094); conditions: higher = more signal;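 also: score merges spot fluorescence near 667 nm with spot signal-to-noise ratio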
[18] = test system: Noggin (protein binding on small-molecule microarray); assay: Noggin binders on small-molecule microarray, primary screen, biochemical, 635/667 nm fluorescence (AID 1095); conditions: 635 nm fluorescence, higher = more signal;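 also: score merges 667 nm feature fluorescence with signal to noise over triplicate slides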
[19] = target: Neurogenic locus notch homolog protein 3 (Homo sapiens) (UniProt Q9UM47); assay: NOTCH3 binders on small-molecule microarray, primary screen, biochemical, 635/667 nm fluorescence (AID 1096); conditions: NOTCH3 binding, 635 nm fluorescence, higher = more signal
[20] = small-molecule microarray binders of probe aEGFR, primary screen, biochemical, biotinylated probe, 635/667 nm fluorescence (AID 1097); conditions: higher = more signal;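 also: probe is a biotinylated anti-EGFR antibody binding compounds printed on slides; score combines fluorescence near 667 nm and signal to noise of each spot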

Sequence of Neurogenic locus notch homolog protein 3 (Homo sapiens) (Q9UM47 whole entry, looked up): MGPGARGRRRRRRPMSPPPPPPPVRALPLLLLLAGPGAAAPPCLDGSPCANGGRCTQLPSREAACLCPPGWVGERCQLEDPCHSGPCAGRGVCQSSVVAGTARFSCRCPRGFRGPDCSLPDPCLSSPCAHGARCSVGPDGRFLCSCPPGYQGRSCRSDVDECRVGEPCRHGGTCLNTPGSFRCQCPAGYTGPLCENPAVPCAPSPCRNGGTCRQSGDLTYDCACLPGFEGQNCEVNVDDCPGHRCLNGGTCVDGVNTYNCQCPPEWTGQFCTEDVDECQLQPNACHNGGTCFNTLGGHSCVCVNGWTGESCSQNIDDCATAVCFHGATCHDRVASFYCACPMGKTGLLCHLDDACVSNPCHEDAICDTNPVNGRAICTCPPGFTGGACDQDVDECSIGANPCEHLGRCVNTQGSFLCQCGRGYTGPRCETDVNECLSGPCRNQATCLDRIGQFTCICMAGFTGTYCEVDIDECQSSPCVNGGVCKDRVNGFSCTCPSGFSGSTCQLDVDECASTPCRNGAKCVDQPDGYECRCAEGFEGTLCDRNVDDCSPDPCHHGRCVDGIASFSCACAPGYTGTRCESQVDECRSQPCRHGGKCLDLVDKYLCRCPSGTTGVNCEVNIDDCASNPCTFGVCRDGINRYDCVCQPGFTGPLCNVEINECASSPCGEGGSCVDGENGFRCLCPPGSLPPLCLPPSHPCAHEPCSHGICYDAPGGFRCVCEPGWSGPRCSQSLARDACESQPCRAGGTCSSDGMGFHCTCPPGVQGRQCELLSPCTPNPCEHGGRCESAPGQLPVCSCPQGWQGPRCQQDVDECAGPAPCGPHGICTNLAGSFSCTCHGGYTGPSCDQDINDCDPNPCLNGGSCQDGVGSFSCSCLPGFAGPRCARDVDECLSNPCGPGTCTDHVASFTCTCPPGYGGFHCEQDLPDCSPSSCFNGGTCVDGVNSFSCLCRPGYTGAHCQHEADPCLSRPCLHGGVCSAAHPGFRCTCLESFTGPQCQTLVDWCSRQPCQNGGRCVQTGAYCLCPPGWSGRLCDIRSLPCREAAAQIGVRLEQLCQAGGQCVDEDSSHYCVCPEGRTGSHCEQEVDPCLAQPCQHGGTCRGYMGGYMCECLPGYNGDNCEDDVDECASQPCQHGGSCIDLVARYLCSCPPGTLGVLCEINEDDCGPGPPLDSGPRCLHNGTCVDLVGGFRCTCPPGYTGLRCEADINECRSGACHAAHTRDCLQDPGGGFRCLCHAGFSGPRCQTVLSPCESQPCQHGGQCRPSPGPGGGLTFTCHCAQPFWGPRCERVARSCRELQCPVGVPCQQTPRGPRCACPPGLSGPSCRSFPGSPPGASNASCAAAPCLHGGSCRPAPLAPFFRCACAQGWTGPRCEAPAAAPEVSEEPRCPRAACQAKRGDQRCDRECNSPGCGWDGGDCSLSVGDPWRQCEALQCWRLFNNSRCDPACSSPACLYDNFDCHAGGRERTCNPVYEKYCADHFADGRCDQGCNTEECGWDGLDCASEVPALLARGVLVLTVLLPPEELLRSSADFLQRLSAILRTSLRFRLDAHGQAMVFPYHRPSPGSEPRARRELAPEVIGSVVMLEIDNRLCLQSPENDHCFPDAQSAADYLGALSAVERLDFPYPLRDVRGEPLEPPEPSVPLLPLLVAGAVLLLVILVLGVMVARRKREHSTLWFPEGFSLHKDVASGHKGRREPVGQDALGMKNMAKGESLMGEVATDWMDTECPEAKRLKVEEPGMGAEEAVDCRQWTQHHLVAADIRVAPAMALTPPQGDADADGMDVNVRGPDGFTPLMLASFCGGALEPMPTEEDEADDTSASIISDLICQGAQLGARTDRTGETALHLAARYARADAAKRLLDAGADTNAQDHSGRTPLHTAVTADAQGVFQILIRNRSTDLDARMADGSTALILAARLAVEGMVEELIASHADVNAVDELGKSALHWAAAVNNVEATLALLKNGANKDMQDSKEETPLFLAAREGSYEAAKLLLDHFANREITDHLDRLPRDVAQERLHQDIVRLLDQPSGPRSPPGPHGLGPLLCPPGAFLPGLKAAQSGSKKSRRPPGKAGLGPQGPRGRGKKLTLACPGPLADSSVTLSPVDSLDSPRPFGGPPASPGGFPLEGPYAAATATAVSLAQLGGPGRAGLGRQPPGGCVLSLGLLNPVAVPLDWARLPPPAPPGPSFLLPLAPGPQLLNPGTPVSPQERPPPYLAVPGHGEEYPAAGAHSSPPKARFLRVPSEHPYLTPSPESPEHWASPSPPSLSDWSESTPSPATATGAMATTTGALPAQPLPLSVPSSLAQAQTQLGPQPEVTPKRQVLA
Sequence of Neurogenic locus notch homolog protein 2 (Homo sapiens) (Q04721 whole entry, looked up, canonical isoform): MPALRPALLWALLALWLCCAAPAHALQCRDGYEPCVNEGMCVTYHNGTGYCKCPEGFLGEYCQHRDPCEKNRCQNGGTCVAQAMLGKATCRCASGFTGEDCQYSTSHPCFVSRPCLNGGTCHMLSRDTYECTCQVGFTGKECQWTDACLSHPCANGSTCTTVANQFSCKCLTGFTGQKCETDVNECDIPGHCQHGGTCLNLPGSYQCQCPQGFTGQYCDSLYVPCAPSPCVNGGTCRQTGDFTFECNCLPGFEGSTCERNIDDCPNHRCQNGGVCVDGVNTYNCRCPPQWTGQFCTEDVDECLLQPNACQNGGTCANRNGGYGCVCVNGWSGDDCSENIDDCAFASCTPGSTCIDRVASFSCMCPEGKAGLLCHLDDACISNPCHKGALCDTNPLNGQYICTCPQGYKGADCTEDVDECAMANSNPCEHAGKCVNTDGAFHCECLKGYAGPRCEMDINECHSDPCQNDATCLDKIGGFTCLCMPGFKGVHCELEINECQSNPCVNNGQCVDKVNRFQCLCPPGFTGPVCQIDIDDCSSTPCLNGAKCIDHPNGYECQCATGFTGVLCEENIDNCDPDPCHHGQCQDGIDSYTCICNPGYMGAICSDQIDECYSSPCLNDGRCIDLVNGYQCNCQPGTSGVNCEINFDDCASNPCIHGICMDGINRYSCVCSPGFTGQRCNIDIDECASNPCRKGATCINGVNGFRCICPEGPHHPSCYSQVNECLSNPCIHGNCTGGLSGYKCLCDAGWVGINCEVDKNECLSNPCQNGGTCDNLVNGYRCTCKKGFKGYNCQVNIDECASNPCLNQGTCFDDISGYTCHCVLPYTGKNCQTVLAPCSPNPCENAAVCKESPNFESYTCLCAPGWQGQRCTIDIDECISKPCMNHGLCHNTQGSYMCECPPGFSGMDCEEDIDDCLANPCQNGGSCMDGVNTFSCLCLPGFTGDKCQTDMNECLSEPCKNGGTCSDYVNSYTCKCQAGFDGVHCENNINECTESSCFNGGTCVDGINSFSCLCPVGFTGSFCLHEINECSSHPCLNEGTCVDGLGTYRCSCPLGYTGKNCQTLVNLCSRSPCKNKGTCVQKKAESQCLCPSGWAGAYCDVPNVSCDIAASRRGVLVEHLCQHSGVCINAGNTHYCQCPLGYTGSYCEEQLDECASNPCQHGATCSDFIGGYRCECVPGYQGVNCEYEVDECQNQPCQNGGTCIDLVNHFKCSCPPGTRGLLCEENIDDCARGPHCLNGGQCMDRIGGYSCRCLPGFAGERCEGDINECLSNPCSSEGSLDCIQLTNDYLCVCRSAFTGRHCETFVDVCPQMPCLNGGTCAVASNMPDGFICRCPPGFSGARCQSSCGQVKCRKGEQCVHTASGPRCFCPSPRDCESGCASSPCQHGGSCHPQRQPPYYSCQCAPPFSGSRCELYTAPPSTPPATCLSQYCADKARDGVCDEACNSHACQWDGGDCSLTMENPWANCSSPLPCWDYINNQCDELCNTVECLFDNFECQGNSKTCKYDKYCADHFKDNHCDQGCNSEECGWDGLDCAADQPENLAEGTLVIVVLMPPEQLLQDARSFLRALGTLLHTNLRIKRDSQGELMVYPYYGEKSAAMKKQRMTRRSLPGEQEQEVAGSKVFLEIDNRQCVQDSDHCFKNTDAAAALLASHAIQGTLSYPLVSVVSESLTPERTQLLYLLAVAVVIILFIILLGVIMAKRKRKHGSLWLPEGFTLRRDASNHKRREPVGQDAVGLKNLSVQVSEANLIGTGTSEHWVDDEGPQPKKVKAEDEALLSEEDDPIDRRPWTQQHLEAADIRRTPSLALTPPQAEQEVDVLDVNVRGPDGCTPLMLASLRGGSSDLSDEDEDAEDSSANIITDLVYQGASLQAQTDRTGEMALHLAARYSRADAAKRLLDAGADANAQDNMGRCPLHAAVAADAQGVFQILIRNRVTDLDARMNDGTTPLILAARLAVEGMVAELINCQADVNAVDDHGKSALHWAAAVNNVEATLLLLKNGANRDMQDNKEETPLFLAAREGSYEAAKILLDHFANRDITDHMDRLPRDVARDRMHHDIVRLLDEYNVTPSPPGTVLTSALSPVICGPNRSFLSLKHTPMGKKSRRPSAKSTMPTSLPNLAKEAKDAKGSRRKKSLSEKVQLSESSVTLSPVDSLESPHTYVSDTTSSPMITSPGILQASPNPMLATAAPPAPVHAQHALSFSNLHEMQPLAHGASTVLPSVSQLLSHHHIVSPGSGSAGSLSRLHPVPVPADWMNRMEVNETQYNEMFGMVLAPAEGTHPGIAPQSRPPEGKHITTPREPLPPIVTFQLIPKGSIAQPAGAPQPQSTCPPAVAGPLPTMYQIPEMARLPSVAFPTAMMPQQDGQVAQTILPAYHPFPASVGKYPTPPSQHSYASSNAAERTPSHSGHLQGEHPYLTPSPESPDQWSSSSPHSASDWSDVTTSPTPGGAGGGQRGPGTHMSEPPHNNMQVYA

Compound | composite z-score [1] | composite z-score [2] | composite z-score [3] | composite z-score [4] | composite z-score [5] | composite z-score [6] | composite z-score [7] | z-score [8] | composite z-score [9] | composite z-score [10] | composite z-score [11] | z-score [12] | z-score [13] | z-score [14] | composite z-score [15] | z-score [16] | composite z-score [17] | composite z-score [18] | composite z-score [19] | composite z-score [20]
C=CC1c2cc(O)c(OC)cc2CCN1Cc1cc2c(cc1Br)OCO2 (stereo not given) | 1.54 | 1.07 | -0.101 | -0.15 | -0.322 | 1.19 | 1.22 | -0.454 (inactive) | 0.221 | -0.132 | 1.25 | -17.7 (active) | -19.8 (active) | -1.33 (inactive) | 2.51 | -2 (inactive) | 0.386 | 0.289 | 0.435 | -0.132
[N-]=[N+]=Nc1ccccc1[C@H]1OC(c2ccc(OCCCO)cc2)=N[C@@]1(CCS(=O)(=O)c1ccccc1)C(=O)NCCN1CCOCC1 | 0.052 | 0.0825 | 0.115 | 0.839 | 1.28 | 1.35 | 1.12 | 5.72 (inactive) | 1.58 | -0.166 | 1.55 | 0.299 (inactive) | 1.13 (inactive) | 0.683 (inactive) | 3.3 | 0.17 (inactive) | 0.414 | 0.55 | 0.839 | 0.154
NCCCCCNC(=O)[C@@H]1C[C@@H]2C(=O)NCC(=O)N2[C@@H]1c1cccc(OCCO)c1 | -0.144 | 0.45 | 0.108 | 0.773 | 0.756 | 0.889 | 1.34 | 0.0981 (inactive) | 0.417 | 0.151 | 1.44 | -0.0012 (inactive) | -0.926 (inactive) | 0.267 (inactive) | 1.32 | 2.01 (inactive) | 0.086 | 1.35 | 0.712 | -0.0158
Cn1cccc1C(O)C1C=CC2C(=O)NC(=O)C2N1Nc1ccc(Cl)cc1Cl (stereo not given) | 0.435 | 0.263 | 0.167 | 0.68 | 1.68 | 2.04 | 1.15 | 0.978 (inactive) | 1.92 | 0.107 | 1.04 | -0.477 (inactive) | -1.81 (inactive) | -0.356 (inactive) | 3.52 | -2.82 (inactive) | 0.673 | 0.405 | 1.05 | 0.0201
COCCOC(=O)N1C(=O)[C@@]2(c3cc(C#CCCO)ccc31)[C@H](C(=O)Nc1nc3ccccc3s1)[C@H]1C(=O)O[C@H](c3ccccc3)[C@H](c3ccccc3)N1[C@@H]2c1ccccc1OCCO | -0.224 | 0.53 | 0.0293 | 0.802 | 1.29 | 0.95 | 1.32 | 1.23 (inactive) | 0.745 | 0.153 | 1.54 | 2.53 (inactive) | 1.7 (inactive) | 3.64 (inactive) | 2.81 | -0.0236 (inactive) | -0.116 | 0.6 | 1.09 | -0.0828
CN(C)CCCNC(=O)[C@@]1(c2ccc([N+](=O)[O-])cc2)CC(=O)N(CC23CC4CC(CC(C4)C2)C3)[C@@H]1c1ccc(CO)cc1I | -0.319 | 0.634 | -0.0687 | 0.272 | 1.2 | 0.343 | 1.36 | -2.44 (inactive) | 1.48 | 0.0749 | 1.53 | -25.1 (active) | -18.6 (active) | -2.21 (inactive) | 2.35 | -6.64 (inactive) | -0.182 | 1.75 | 1.06 | 0.0209
C=C[C@@H](OC)[C@H](OC(=O)Nc1ccc(SC)cc1)c1ccc(O)c(F)c1 | 0.0213 | 0.5 | -0.0024 | 0.362 | -0.0166 | 1.25 | 1.35 | 3.87 (inactive) | 0.2 | -0.069 | 1.56 | 1.05 (inactive) | 0.123 (inactive) | 1.65 (inactive) | 2.58 | 0.374 (inactive) | -0.0654 | 0.808 | 0.185 | -0.126
CN(C)C(=O)[C@@]1(CCS(=O)(=O)c2ccccc2)N=C(c2ccc(OCCCO)cc2)O[C@H]1c1ccccc1 | -0.0356 | 0.79 | 0.163 | 0.746 | 1.35 | 2.13 | 1.34 | -0.522 (inactive) | 1.52 | 0.0401 | 1.07 | -0.308 (inactive) | -0.255 (inactive) | 0.117 (inactive) | 3.51 | -0.16 (inactive) | 0.0932 | -0.135 | 1.08 | -0.0215
C=C(C)c1cc2c(c(CCCCCC)n1)[Si](C(C)C)(C(C)C)OC2 | -0.392 | -1.42 | -0.157 | -1.05 | -1.03 | -0.792 | -1.02 | -0.647 (inactive) | -0.437 | 0.0201 | -0.293 | 1.21 (inactive) | 0.653 (inactive) | -0.9 (inactive) | -1.03 | -1.17 (inactive) | -0.193 | -0.714 | -0.64 | -0.287
